Hit rate of the full screen: of about 5,500 compounds, about 2,000 (36%) were called active. Not shown: some 18% with an inconclusive outcome. Cut-off read from the data, not from the text of the source: active = normalized growth mostly below about 0.91 (no sharp cut-off); inconclusive = no clear call, values can overlap the other calls; inactive = mostly above about 0.92. The list shows a part of the results.
Assay: chemical genetic growth profiling, strain panel (AID 1159580);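 note: tested at 20 µM; growth read once vehicle control cultures reached saturation at 30 °C; 1 = growth at the plate median or of vehicle wells; lower values mean less growth of the strain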
Conditions: growth OD

Measured: normalized growth

CCOC(=O)[C@H](CCc1ccccc1)N[C@@H](C)C(=O)N1Cc2ccccc2C[C@H]1C(=O)O
inactive: S. cerevisiae deletion strains, locus YJR043C, strain POL32, active compounds read low 1.02 | S. cerevisiae deletion strains, locus YJR066W, strain TOR1, active compounds read low 0.98 | S. cerevisiae deletion strains, locus YKL009W, strain mrt4, active compounds read low 0.994 | S. cerevisiae deletion strains, locus YKL068W, active compounds read low 1 | S. cerevisiae deletion strains, locus YKL085W, strain MDH1 (second series), active compounds read low 1.01 | S. cerevisiae deletion strains, locus YKL085W, strain MDH1, active compounds read low 1.01 | S. cerevisiae deletion strains, locus YKL160W, strain elf1, active compounds read low 0.975 | S. cerevisiae deletion strains, locus YKL190W, strain CNB1, active compounds read low 1.01 | S. cerevisiae deletion strains, locus YKR001C, strain vps1, active compounds read low 0.986 | S. cerevisiae deletion strains, locus YKR026C, strain gcn3, active compounds read low 0.994 | S. cerevisiae deletion strains, locus YKR091W, strain srl3, active compounds read low 1 | S. cerevisiae deletion strains, locus YLL001W, strain dnm1, active compounds read low 0.998 | S. cerevisiae deletion strains, locus YLL026W, active compounds read low 1.01 | S. cerevisiae deletion strains, locus YLL041C, strain sdh2, active compounds read low 0.998 | S. cerevisiae deletion strains, locus YLR027C, strain aat2, active compounds read low 0.994 | S. cerevisiae deletion strains, locus YLR039C, strain RIC1, active compounds read low 1.05 | S. cerevisiae deletion strains, locus YLR058C, strain SHM2, active compounds read low 1.01 | S. cerevisiae deletion strains, locus YLR102C, strain apc9, active compounds read low 1.01 | S. cerevisiae deletion strains, locus YLR113W, strain HOG1, active compounds read low 0.963 | S. cerevisiae deletion strains, locus YLR221C, strain rsa3, active compounds read low 1.02 | S. cerevisiae deletion strains, locus YLR258W, strain gsy2, active compounds read low 0.999 | S. cerevisiae deletion strains, locus YLR262C, strain YPT6 (second series), active compounds read low 0.995 | S. cerevisiae deletion strains, locus YLR262C, strain YPT6, active compounds read low 1.07 | S. cerevisiae deletion strains, locus YLR268W, strain sec22, active compounds read low 1 | S. cerevisiae deletion strains, locus YLR320W, strain mms22, active compounds read low 0.996 | S. cerevisiae deletion strains, locus YLR330W, strain CHS5, active compounds read low 1 | S. cerevisiae deletion strains, locus YLR342W, strain FKS1 (second series), active compounds read low 1.02 | S. cerevisiae deletion strains, locus YLR342W, strain FKS1, active compounds read low 1.02 | S. cerevisiae deletion strains, locus YLR357W, strain rsc2, active compounds read low 0.975 | S. cerevisiae deletion strains, locus YLR370C, strain arc18, active compounds read low 0.985 | S. cerevisiae deletion strains, locus YLR371W, strain rom2, active compounds read low 1.01 | S. cerevisiae deletion strains, locus YLR384C, strain iki3, active compounds read low 1.01 | S. cerevisiae deletion strains, locus YLR418C, strain cdc73, active compounds read low 1 | S. cerevisiae deletion strains, locus YML016C, strain PPZ1, active compounds read low 1 | S. cerevisiae deletion strains, locus YML032C, strain rad52, active compounds read low 1 | S. cerevisiae deletion strains, locus YML120C, strain ndi1, active compounds read low 0.996 | S. cerevisiae deletion strains, locus YML124C, strain tub3, active compounds read low 1.01 | S. cerevisiae deletion strains, locus YMR058W, strain fet3, active compounds read low 1.01 | S. cerevisiae deletion strains, locus YMR078C, strain ctf18, active compounds read low 1 | S. cerevisiae deletion strains, locus YMR125W, strain sto1, active compounds read low 0.989 | S. cerevisiae deletion strains, locus YMR129W, active compounds read low 0.989 | S. cerevisiae deletion strains, locus YMR205C, strain PFK2, active compounds read low 1 | S. cerevisiae deletion strains, locus YMR223W, strain ubp8, active compounds read low 1.02 | S. cerevisiae deletion strains, locus YMR231W, strain pep5, active compounds read low 0.999 | S. cerevisiae deletion strains, locus YMR307W, strain GAS1, active compounds read low 0.979 | S. cerevisiae deletion strains, locus YNL067W, strain RPL9B, active compounds read low 0.995 | S. cerevisiae deletion strains, locus YNL071W, strain lat1, active compounds read low 0.998 | S. cerevisiae deletion strains, locus YNL183C, strain NPR1, active compounds read low 0.949 | S. cerevisiae deletion strains, locus YNL209W, strain ssb2, active compounds read low 0.994 | S. cerevisiae deletion strains, locus YNL233W, strain BNI4, active compounds read low 0.994 | S. cerevisiae deletion strains, locus YNL248C, strain rpa49, active compounds read low 0.957 | S. cerevisiae deletion strains, locus YNL250W, strain rad50, active compounds read low 1.01 | S. cerevisiae deletion strains, locus YNL271C, strain bni1, active compounds read low 1.02 | S. cerevisiae deletion strains, locus YNL298W, strain CLA4, active compounds read low 1.01 | S. cerevisiae deletion strains, locus YNL307C, strain MCK1, active compounds read low 1.02 | S. cerevisiae deletion strains, locus YNL322C, strain KRE1 (second series), active compounds read low 0.996 | S. cerevisiae deletion strains, locus YNL322C, strain KRE1, active compounds read low 1.01 | S. cerevisiae deletion strains, locus YNR049C, strain mso1, active compounds read low 1 | S. cerevisiae deletion strains, locus YNR052C, strain pop2, active compounds read low 1.01 | S. cerevisiae deletion strains, locus YOL006C, strain TOP1, active compounds read low 0.987 | S. cerevisiae deletion strains, locus YOL012C, strain htz1 1.52 | S. cerevisiae deletion strains, locus YOL147C, strain pex11, active compounds read low 1.01 | S. cerevisiae deletion strains, locus YOR001W, strain rrp6, active compounds read low 1.01 | S. cerevisiae deletion strains, locus YOR061W, strain CKA2, active compounds read low 1.01 | S. cerevisiae deletion strains, locus YOR069W, strain VPS5, active compounds read low 1 | S. cerevisiae deletion strains, locus YOR070C, strain gyp1, active compounds read low 1.01 | S. cerevisiae deletion strains, locus YOR080W, strain dia2, active compounds read low 1.01 | S. cerevisiae deletion strains, locus YOR083W, strain WHI5, active compounds read low 0.963 | S. cerevisiae deletion strains, locus YOR106W, strain vam3, active compounds read low 0.989 | S. cerevisiae deletion strains, locus YOR136W, strain idh2, active compounds read low 1.01 | S. cerevisiae deletion strains, locus YOR144C, strain elg1, active compounds read low 1.01 | S. cerevisiae deletion strains, locus YOR184W, strain ser1, active compounds read low 1 | S. cerevisiae deletion strains, locus YOR231W, strain MKK1, active compounds read low 0.974 | S. cerevisiae deletion strains, locus YOR265W, strain rbl2, active compounds read low 1.02 | S. cerevisiae deletion strains, locus YOR270C, strain vph1, active compounds read low 0.853 | S. cerevisiae deletion strains, locus YOR290C, strain snf2, active compounds read low 0.972 | S. cerevisiae deletion strains, locus YOR316C, strain cot1, active compounds read low 1.02 | S. cerevisiae deletion strains, locus YPL051W, strain arl3, active compounds read low 0.995 | S. cerevisiae deletion strains, locus YPL078C, strain atp4, active compounds read low 0.98 | S. cerevisiae deletion strains, locus YPL106C, strain sse1, active compounds read low 1 | S. cerevisiae deletion strains, locus YPL240C, strain hsp82, active compounds read low 1.02 | S. cerevisiae deletion strains, locus YPL241C, strain CIN2, active compounds read low 1.01 | S. cerevisiae deletion strains, locus YPL256C, strain CLN2, active compounds read low 0.962 | S. cerevisiae deletion strains, locus YPR119W, strain clb2, active compounds read low 1 | S. cerevisiae deletion strains, locus YPR141C, strain kar3, active compounds read low 1.01 | S. cerevisiae deletion strains, locus YPR163C, strain tif3, active compounds read low 1.01 | S. cerevisiae deletion strains, locus YPR167C, strain met16, active compounds read low 1.01 | S. cerevisiae deletion strains, strain wtn01, active compounds read low 1 | S. cerevisiae strains, strain wild type, active compounds read low 1.01

— PubChem BioAssay AID1159580 (chemical genetic matrix, 2015)
